# Values without a mark were called inactive. Active and inactive are the calls of the source. Rule as the data show it: active = nuclear beta-catenin stimulation mostly above about 4.2% (no sharp cut-off); inactive = mostly below about 10%.
# Experiment: Wnt pathway potentiators raising nuclear beta-catenin – imaging, WNT3A-conditioned medium, mouse C2C12, NPC library, primary screen (AID 1117326); also: reference of the scale not given here
# Conditions: at 10 µM, hits give high values
row,Compound,nuclear beta-catenin stimulation
1,CCN(CCCCOC(=O)c1ccc(OC)c(OC)c1)C(C)Cc1ccc(OC)cc1 (configuration not stated),0.6%
2,O=C(O)CSCC(=O)NC1CCSC1=O (configuration not stated),-0.4%
3,O=C1c2ccccc2C(=O)C1c1ccccc1,0.3%
4,COCCCOc1cc(C[C@@H](C[C@H](N)[C@@H](O)C[C@H](C(=O)NCC(C)(C)C(N)=O)C(C)C)C(C)C)ccc1OC,-0.6%
5,Cc1onc(-c2ccccc2Cl)c1C(=O)N[C@@H]1C(=O)N2[C@@H]1SC(C)(C)[C@@H]2C(=O)O,0.5%
6,Cc1cccc(C(=O)O)c1O,0%
7,CCCCCCCCCCCCCCCCCCOCC(O)CO (configuration not stated),3.8%
8,CCN(CC)CCNC(=O)COc1ccc(OC)cc1,0.5%
9,CN1CCOC(c2ccccc2)c2ccccc2C1 (configuration not stated),-0.7%
10,CCCCC(=O)O[C@]1(C(=O)CO)[C@@H](C)C[C@H]2[C@@H]3CCC4=CC(=O)C=C[C@]4(C)[C@@]3(F)[C@@H](O)C[C@@]21C,2.9%
11,C[n+]1c2cc(N)ccc2cc2ccc(N)cc21 (tested in a mixture with another compound),123% (active)
12,CCC(C)n1ncn(-c2ccc(N3CCN(c4ccc(OC[C@H]5CO[C@](Cn6cncn6)(c6ccc(Cl)cc6Cl)O5)cc4)CC3)cc2)c1=O (some centres not stated),36.2%
13,O=c1[nH]cnc2c1ncn2[C@@H]1O[C@H](CO)[C@@H](O)[C@H]1O,-1%
14,CCN(CCCc1ccccc1)CCCc1ccccc1,1%
15,CN1CCN(c2cc3c(cc2F)c(=O)c(C(=O)O)cn3-c2ccc(F)cc2)CC1,0.8%
16,C/C=C1\[C@H]2C=C(C)C[C@]1(N)c1ccc(=O)[nH]c1C2,-0.8%
17,COc1ccccc1OCC(O)CO (configuration not stated),1.9%
18,CC1=C(C)C(=O)C(C(CCCCCC(=O)O)c2ccccc2)=C(C)C1=O (configuration not stated),0%
19,NS(=O)(=O)c1cc2c(cc1Cl)NC(C(Cl)Cl)NS2(=O)=O (configuration not stated),-0.1%

row,Compound,nuclear beta-catenin stimulation
1,C[C@@H]1CN(c2c(F)c(F)c3c(=O)c(C(=O)O)cn(C4CC4)c3c2F)C[C@H](C)N1,-0.9%
2,O=C(O)c1ccccc1Nc1cccc(C(F)(F)F)c1,1.3%
3,CCCc1ncc(C[n+]2ccccc2C)c(N)n1,-1.3%
4,O=C(O)/C=C(\CC(=O)O)C(=O)O,-0.9%
5,Cc1nc2n(c(=O)c1CCN1CCC(c3noc4cc(F)ccc34)CC1)CCC[C@H]2O,0%
6,NC(N)=NCCN1CCCCCCC1,0.1%
7,Cc1cc(=O)n(-c2ccccc2)n1C,1.1%
8,C[N+]1(C)[C@@H]2CC(OC(=O)[C@H](CO)c3ccccc3)C[C@H]1[C@@H]1O[C@@H]12 (some centres not stated),1.5%
9,CC(C)NC[C@@H](O)COc1cccc2ccccc12,-0.4%
10,Cc1c(C(=O)O)c(O)cc2c1C(=O)c1c(O)c([C@@H]3O[C@H](CO)[C@@H](O)[C@H](O)[C@H]3O)c(O)c(O)c1C2=O,0%
11,CO[C@H]1C=CO[C@@]2(C)Oc3c(C)c(O)c4c(O)c(c(/C=N/N5CCN(C)CC5)c(O)c4c3C2=O)NC(=O)/C(C)=C\C=C[C@H](C)[C@H](O)[C@@H](C)[C@@H](O)[C@@H](C)[C@H](OC(C)=O)[C@@H]1C,0.6%
12,NC(CS)C(=O)O (configuration not stated),-0.1%
13,Cc1nc(-c2ccc(OCC(C)C)c(C#N)c2)sc1C(=O)O,1.3%
14,Oc1cccc2[nH]ccc12,1.5%
15,CCCCCCCCCCCCCCCCC(C(=O)O)C(O)(CC(=O)O)C(=O)O (configuration not stated),-0.9%
16,C#CCN[C@@H]1CCc2ccccc21,0.9%
17,Cc1c[nH]c2ccccc12,2%
18,CC(=O)Oc1c(C)c(C)c2c(c1C)CC[C@@](C)(CCC[C@H](C)CCC[C@H](C)CCCC(C)C)O2,1.7%

# From PubChem BioAssay
